Measurements reported in PubChem BioAssay (EPA / NIEHS).
“And” between values parts separate entries of the source, which are not always exact repeats. Equal values may be shown once. Records with an inconclusive call do not appear. More than one record can exist for a structure, and the calls need not agree. The source made the active and inactive calls. The calls were made as follows, unless noted: active = hit-call score of the fitted dose curve at least 0.9, where 1 is the maximum; inconclusive = response in the unintended direction; inactive = score below 0.9.

Assays:
[1] = BSK_4H_Eotaxin3: BioMAP Diversity Plus: 4H Assay for Eotaxin 3 Biomarker Activity (AID 2283000; active = hit-call score of the fitted dose curve at least 0.9, where 1 is the maximum; inactive = score below 0.9); settings: primary human endothelial cells (HUVEC); actives raise or lower the signal
How it was run: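 Human umbilical vein endothelial cells (BSK_4H system) dosed with test chemical; Eotaxin-3 (CCL26) measured by ELISA 24 h after dosing. Bidirectional curve fitting relative to DMSO negative control as baseline.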

[2] = target: human Peroxisome Proliferator-activated Receptor alpha (PPARa), PPARA (gene 5465) (UniProt Q07869); assay: ATG_PPARa_TRANS: Attagene TRANS-FACTORIAL HepG2 Assay for human Peroxisome Proliferator-activated Receptor alpha (PPARa) (AID 2283001)
How it was run: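 Gain-of-signal endpoint: reporter mRNA induction relative to DMSO, detected by fluorescent RT-PCR and capillary electrophoresis. HepG2 cells transiently carried GAL4-UAS-driven reporter units plus NR-Gal4 fusion; exposure lasted 24 h.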

[3] = target: human Peroxisome Proliferator-activated Receptor delta (PPARd), PPARD (gene 5467) (UniProt Q03181); assay: ATG_PPARd_TRANS: Attagene TRANS-FACTORIAL HepG2 Assay for human Peroxisome Proliferator-activated Receptor delta (PPARd) (AID 2283002)
How it was run: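 HepG2 cells transiently transfected with multiplexed GAL4-UAS reporter units and exogenous chimeric NR-Gal4 proteins; 24 h compound exposure. Reporter mRNA measured by RT-PCR, 6-FAM labelling, HpaI digestion and capillary electrophoresis; gain of signal versus DMSO.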

[4] = read-out: Intercellular Adhesion Molecule 1 (ICAM1), ICAM1 (gene 3383); assay: BSK_3C_ICAM1: BioMAP Diversity Plus: 3C Assay for Intercellular Adhesion Molecule 1 (ICAM1) Biomarker Activity (AID 2283003; active = hit-call score of the fitted dose curve at least 0.9, where 1 is the maximum; inactive = score below 0.9); settings: primary human endothelial cells (HUVEC); actives raise or lower the signal
How it was run: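 HUVEC primary cells stimulated under 3C conditions; ICAM1 measured by ELISA 24 h after compound dosing. Curves fitted bidirectionally against the DMSO baseline. Overt cytotoxicity checked by SRB staining of parallel cultures.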

[5] = BSK_3C_Proliferation: Cell Proliferation Assessment in the BioMAP Diversity Plus: 3C Assay (AID 2283006; active = hit-call score of the fitted dose curve at least 0.9, where 1 is the maximum; inactive = score below 0.9;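 as to AC50: potency may reflect either rise or fall in cell number versus DMSO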); settings: primary human endothelial cells (HUVEC)
How it was run: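 Subconfluent HUVEC (3C system) cultured with chemical; relative cell number read at 48 h by sulforhodamine B total-protein staining (0.1% SRB after 10% TCA fixation, 560 nm). Bidirectional fit relative to DMSO.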

[6] = target: Peroxisome proliferator-activated receptor gamma (Homo sapiens) (UniProt P37231); assay: ATG_PPARg_TRANS: Attagene TRANS-FACTORIAL HepG2 Assay for human Peroxisome Proliferator-activated Receptor-gamma (PPARg) (AID 2283007)
How it was run: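 Multiplexed reporter transcription units in HepG2, 24 h dosing, reporter transcripts quantified by fluorescent RT-PCR and capillary electrophoresis. Increase over DMSO scored.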

[7] = target: Nuclear receptor subfamily 1 group I member 2 (Homo sapiens) (UniProt O75469); assay: ATG_PXR_TRANS: Attagene TRANS-FACTORIAL HepG2 Assay for human Pregnane X Receptor (PXR) (AID 2283008)
How it was run: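 HepG2 cells transiently transfected with multiple reporter units, here a PXR-GAL4 chimera driving a GAL4-UAS reporter; 24 h compound exposure. Reporter mRNA measured by RT-PCR, FAM labelling and capillary electrophoresis; gain of signal fitted against DMSO baseline.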

[8] = read-out: Interleukin-1 alpha (IL1a), IL1A (gene 3552); assay: BSK_BE3C_IL1a: BioMAP Diversity Plus: BE3C Assay for Interleukin-1 alpha (IL1a) Biomarker Activity (AID 2283016; active = hit-call score of the fitted dose curve at least 0.9, where 1 is the maximum; inactive = score below 0.9); settings: primary human bronchial epithelial cells; actives raise or lower the signal
How it was run: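 Human primary bronchial epithelial cells, 24 h chemical exposure; IL-1a quantified by ELISA, fitted bidirectionally against DMSO. Cytotoxicity assessed in parallel by SRB total-protein staining at the time of measurement.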

[9] = read-out: Monocyte Chemoattractant Protein-1 (MCP1), CCL2 (gene 6347); assay: BSK_3C_MCP1: BioMAP Diversity Plus: 3C Assay for Monocyte Chemoattractant Protein-1 (MCP1) Biomarker Activity (AID 2283017; active = hit-call score of the fitted dose curve at least 0.9, where 1 is the maximum; inactive = score below 0.9); settings: primary human endothelial cells (HUVEC); actives raise or lower the signal
How it was run: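 MCP-1 was measured by ELISA 24 h after dosing in primary HUVEC 3C cultures and fitted in both directions relative to DMSO; cytotoxicity was checked by SRB total-protein staining in parallel wells.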

[10] = read-out: Monocyte Chemoattractant Protein-1 (MCP1), CCL2 (gene 6347); assay: BSK_4H_MCP1: BioMAP Diversity Plus: 4H Assay for Monocyte Chemoattractant Protein-1 (MCP1) Biomarker Activity (AID 2283018; active = hit-call score of the fitted dose curve at least 0.9, where 1 is the maximum; inactive = score below 0.9); settings: primary human endothelial cells (HUVEC); actives raise or lower the signal
How it was run: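 Human umbilical vein endothelial cells (4H system) exposed to chemicals for 24 h in 96-well format. MCP-1 measured by ELISA; bidirectional fitting against DMSO, with SRB total-protein staining in parallel cultures for cytotoxicity.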

[11] = read-out: Human Leukocyte Antigen - DR isotype (HLADR), HLA-DRA (gene 3122); assay: BSK_3C_HLADR: BioMAP Diversity Plus: 3C Assay for Human Leukocyte Antigen - DR isotype (HLADR) Biomarker Activity (AID 2283019; active = hit-call score of the fitted dose curve at least 0.9, where 1 is the maximum; inactive = score below 0.9); settings: primary human endothelial cells (HUVEC); actives raise or lower the signal
How it was run: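 Bidirectional fitting against DMSO was applied to the HLA-DR ELISA signal from human umbilical vein endothelial cells, 24 h post-dose. Cytotoxicity came from parallel SRB total-protein staining; 3C proliferation was counted by SRB at 48 h.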

[12] = target: human Retinoic Acid Receptor beta (RARb), RARB (gene 5915) (UniProt P10826); assay: ATG_RARb_TRANS: Attagene TRANS-FACTORIAL HepG2 Assay for human Retinoic Acid Receptor beta (AID 2283004)
How it was run: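 Induction of reporter mRNA from a chimeric RARb-Gal4 construct was measured by RT-PCR, FAM labelling, HpaI digestion and capillary electrophoresis. Measurements followed 24 h compound treatment of transiently transfected human HepG2 liver cells, with DMSO as baseline.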

[13] = target: Retinoic acid receptor alpha (Homo sapiens) (UniProt P10276); assay: ATG_RARa_TRANS: Attagene TRANS-FACTORIAL HepG2 Assay for human Retinoic Acid Receptor alpha (RARa) (AID 2283005)
How it was run: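 HepG2 cells transiently transfected with multiple reporter units expressing chimeric RARα-GAL4 fusion, with GAL4-UAS-driven reporters. After 24 h compound exposure, reporter mRNA induction quantified by RT-PCR and capillary electrophoresis with fluorescent labeling; gain-of-signal fitted relative to DMSO control.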

[14] = target: human RAR-related Orphan Receptor gamma (RORg), RORC (gene 6097) (UniProt P51449); assay: ATG_RORg_TRANS: Attagene TRANS-FACTORIAL HepG2 Assay for human RAR-related Orphan Receptor gamma (RORg) (AID 2283011)
How it was run: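 Reporter transcripts from a transfected RORg-GAL4 chimera in HepG2 cells were quantified 24 h after dosing by RT-PCR, 6-FAM labelling, HpaI digestion and capillary electrophoresis; increases over DMSO baseline were fitted.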

[15] = target: Retinoic acid receptor RXR-alpha (Homo sapiens) (UniProt P19793); assay: ATG_RXRa_TRANS: Attagene TRANS-FACTORIAL HepG2 Assay for human Retinoid X Receptor alpha (RXRa) (AID 2283012)
How it was run: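 HepG2 cells transiently transfected with GAL4-UAS reporter units and chimeric RXRa-Gal4 protein, treated 24 h. Reporter mRNA measured by RT-PCR, fluorescent labelling, HpaI digestion and capillary electrophoresis. Induction fitted against DMSO.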

[16] = target: human Thyroid Receptor alpha (THRa1), THRA (gene 7067) (UniProt P10827); assay: ATG_THRa1_TRANS: Attagene TRANS-FACTORIAL HepG2 Assay for human Thyroid Receptor alpha (THRa1) (AID 2283014)
How it was run: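 Transcripts from GAL4-UAS-driven reporters, measured after 24 h compound exposure by RT-PCR plus capillary electrophoresis of 6-FAM-labeled fragments, were fitted for gain of signal relative to DMSO. Cells: transiently transfected HepG2 expressing NR-Gal4 chimeras.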

[17] = target: human RAR-related Orphan Receptor beta (RORb), RORB (gene 6096) (UniProt Q92753); assay: ATG_RORb_TRANS: Attagene TRANS-FACTORIAL HepG2 Assay for human RAR-related Orphan Receptor beta (RORb) (AID 2283010)
How it was run: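 HepG2 cells transiently transfected with GAL4-UAS reporter units expressing chimeric NR-Gal4 protein; reporter mRNA measured 24 h after dosing by RT-PCR, 6-FAM labelling and capillary electrophoresis. Gain-of-signal fitted relative to DMSO baseline.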

[18] = target: human Retinoic Acid Receptor gamma (RARg), RARG (gene 5916) (UniProt P13631); assay: ATG_RARg_TRANS: Attagene TRANS-FACTORIAL HepG2 Assay for human Retinoic Acid Receptor gamma (RARg) (AID 2283009)
How it was run: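 HepG2 transiently transfected with GAL4-UAS reporter units and chimeric NR-Gal4 constructs; 24 h compound exposure. Reporter mRNA quantified by RT-PCR, FAM labeling, HpaI digestion and capillary electrophoresis; gain-of-signal versus DMSO.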

[19] = target: human Retinoid X Receptor beta (RXRb), RXRB (gene 6257) (UniProt P28702); assay: ATG_RXRb_TRANS: Attagene TRANS-FACTORIAL HepG2 Assay for human Retinoid X Receptor beta (RXRb) (AID 2283013)
How it was run: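 HepG2 cells were transiently transfected with multiplexed GAL4-UAS reporters and a chimeric RXRb-Gal4 construct, then exposed for 24 h. Reporter mRNA was quantified by RT-PCR, FAM labeling, HpaI digestion and capillary electrophoresis; gain of signal was scored against DMSO.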

Measured: AC50

human RAR-related Orphan Receptor gamma (RORg), RORC (gene 6097), sequence (P51449 whole entry, looked up, the tested form may be a part): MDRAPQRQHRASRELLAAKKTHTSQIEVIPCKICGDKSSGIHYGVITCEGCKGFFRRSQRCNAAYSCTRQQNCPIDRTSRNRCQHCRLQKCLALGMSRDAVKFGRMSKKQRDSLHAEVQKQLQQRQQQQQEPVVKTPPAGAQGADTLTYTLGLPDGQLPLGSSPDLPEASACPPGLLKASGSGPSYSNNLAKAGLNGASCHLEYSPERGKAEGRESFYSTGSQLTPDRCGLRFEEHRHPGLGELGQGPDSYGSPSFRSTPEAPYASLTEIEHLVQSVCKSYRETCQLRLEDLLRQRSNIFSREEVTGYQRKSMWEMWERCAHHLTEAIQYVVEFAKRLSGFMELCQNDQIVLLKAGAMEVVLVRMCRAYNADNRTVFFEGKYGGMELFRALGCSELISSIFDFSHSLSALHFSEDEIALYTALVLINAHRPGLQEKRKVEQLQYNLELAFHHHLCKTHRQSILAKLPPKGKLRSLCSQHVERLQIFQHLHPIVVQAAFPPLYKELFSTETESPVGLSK
human Retinoic Acid Receptor beta (RARb), RARB (gene 5915), sequence (P10826 whole entry, looked up, the tested form may be a part): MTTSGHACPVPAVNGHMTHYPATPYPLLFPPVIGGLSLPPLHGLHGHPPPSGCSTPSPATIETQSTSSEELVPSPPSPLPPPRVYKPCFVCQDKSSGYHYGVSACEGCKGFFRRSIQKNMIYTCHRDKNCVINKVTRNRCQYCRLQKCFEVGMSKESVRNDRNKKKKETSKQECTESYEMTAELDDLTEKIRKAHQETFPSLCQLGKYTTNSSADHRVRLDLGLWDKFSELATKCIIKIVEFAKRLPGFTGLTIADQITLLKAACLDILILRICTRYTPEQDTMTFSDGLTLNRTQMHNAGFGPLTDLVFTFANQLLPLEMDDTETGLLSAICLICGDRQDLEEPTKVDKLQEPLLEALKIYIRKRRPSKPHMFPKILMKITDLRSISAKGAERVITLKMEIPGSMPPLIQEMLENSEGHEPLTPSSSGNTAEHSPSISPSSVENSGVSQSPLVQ
human Retinoid X Receptor beta (RXRb), RXRB (gene 6257), sequence (P28702 whole entry, looked up, the tested form may be a part): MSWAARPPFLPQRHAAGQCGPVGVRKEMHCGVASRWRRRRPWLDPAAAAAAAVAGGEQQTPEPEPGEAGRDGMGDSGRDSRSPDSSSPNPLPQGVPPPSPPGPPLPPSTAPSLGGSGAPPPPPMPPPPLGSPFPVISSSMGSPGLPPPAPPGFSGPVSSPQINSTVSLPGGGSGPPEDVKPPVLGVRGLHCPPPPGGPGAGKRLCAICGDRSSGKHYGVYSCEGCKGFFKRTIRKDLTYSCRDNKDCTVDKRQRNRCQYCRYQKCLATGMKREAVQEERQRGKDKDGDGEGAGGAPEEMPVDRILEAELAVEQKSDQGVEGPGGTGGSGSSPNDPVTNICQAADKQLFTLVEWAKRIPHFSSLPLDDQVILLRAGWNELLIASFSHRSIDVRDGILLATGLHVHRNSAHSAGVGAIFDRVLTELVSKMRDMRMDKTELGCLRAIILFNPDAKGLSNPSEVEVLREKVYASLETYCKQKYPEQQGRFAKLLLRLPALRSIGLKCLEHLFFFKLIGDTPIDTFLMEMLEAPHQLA
human Retinoic Acid Receptor gamma (RARg), RARG (gene 5916), sequence (P13631 whole entry, looked up, the tested form may be a part): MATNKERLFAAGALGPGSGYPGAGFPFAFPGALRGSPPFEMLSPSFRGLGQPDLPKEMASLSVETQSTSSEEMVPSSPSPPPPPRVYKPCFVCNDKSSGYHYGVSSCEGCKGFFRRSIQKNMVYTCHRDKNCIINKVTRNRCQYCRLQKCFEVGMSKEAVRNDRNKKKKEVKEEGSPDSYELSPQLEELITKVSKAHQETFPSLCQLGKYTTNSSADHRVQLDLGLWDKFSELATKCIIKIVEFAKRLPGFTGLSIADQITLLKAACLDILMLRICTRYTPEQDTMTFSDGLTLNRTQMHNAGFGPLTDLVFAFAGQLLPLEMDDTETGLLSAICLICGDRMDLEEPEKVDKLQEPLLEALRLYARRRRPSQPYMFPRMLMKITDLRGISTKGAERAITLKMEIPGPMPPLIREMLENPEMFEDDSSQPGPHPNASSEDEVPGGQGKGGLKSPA
Retinoic acid receptor RXR-alpha (Homo sapiens), sequence (P19793 whole entry, looked up, the tested form may be a part): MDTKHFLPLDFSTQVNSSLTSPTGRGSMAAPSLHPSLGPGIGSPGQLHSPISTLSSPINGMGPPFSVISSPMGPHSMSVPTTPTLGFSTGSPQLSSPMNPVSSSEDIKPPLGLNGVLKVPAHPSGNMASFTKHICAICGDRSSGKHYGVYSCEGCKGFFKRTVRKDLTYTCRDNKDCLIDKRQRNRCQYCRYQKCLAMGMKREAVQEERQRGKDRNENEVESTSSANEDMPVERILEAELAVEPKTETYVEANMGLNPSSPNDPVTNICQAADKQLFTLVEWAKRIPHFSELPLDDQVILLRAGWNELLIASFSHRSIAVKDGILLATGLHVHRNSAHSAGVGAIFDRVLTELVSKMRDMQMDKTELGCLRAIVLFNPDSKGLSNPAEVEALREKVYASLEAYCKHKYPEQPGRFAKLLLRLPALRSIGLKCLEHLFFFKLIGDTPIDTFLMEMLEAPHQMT
Peroxisome proliferator-activated receptor gamma (Homo sapiens), sequence (P37231 whole entry, looked up): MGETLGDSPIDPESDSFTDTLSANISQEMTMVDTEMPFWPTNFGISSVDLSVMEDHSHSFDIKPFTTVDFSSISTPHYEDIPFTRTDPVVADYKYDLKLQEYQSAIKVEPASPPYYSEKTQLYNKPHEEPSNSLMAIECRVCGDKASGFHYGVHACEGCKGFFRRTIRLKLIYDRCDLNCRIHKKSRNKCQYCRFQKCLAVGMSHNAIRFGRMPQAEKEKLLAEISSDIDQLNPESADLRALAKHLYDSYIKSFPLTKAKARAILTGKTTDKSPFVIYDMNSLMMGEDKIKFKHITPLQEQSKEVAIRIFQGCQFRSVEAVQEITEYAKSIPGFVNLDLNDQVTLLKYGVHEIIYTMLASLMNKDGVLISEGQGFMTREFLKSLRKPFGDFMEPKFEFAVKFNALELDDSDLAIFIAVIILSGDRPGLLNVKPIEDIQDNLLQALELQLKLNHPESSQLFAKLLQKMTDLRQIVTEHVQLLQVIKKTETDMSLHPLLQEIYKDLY
human Peroxisome Proliferator-activated Receptor delta (PPARd), PPARD (gene 5467), sequence (Q03181 whole entry, looked up, the tested form may be a part): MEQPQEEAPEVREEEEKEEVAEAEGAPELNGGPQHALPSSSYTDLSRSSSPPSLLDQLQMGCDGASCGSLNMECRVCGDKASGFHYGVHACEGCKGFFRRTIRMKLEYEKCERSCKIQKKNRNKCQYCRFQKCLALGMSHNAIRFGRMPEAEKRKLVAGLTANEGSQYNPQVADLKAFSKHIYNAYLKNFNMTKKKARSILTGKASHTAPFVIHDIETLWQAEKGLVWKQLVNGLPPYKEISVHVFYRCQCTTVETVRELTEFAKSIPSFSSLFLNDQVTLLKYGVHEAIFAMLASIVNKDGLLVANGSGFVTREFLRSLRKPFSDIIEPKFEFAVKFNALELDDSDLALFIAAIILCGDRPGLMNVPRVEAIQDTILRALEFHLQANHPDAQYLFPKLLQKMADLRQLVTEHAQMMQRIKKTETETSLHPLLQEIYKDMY
human Thyroid Receptor alpha (THRa1), THRA (gene 7067), sequence (P10827 whole entry, looked up, the tested form may be a part): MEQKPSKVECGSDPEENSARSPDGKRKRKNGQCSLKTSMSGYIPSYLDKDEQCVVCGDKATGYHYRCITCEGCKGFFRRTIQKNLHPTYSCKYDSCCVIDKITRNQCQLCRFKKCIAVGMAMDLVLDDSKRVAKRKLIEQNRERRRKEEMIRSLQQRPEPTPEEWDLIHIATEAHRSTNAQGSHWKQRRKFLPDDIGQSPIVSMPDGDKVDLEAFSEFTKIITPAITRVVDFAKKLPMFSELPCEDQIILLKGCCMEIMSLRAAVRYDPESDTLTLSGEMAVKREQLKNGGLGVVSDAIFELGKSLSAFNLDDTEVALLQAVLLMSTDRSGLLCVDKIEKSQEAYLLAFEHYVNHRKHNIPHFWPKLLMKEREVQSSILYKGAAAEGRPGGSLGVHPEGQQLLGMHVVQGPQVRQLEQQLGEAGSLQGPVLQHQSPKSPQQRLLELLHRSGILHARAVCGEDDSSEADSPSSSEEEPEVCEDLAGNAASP
Retinoic acid receptor alpha (Homo sapiens), sequence (P10276 whole entry, looked up, the tested form may be a part): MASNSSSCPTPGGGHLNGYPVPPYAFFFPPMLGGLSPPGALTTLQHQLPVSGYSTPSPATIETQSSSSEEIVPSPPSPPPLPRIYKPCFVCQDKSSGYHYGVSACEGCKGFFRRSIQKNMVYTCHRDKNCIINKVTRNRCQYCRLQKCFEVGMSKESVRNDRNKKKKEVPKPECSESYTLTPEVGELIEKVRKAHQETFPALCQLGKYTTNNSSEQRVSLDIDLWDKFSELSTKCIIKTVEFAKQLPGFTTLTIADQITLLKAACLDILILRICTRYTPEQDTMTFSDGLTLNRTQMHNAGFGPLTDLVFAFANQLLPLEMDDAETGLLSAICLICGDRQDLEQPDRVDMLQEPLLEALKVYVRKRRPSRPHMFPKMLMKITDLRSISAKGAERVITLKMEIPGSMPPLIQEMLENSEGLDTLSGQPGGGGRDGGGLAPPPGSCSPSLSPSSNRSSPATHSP
human Peroxisome Proliferator-activated Receptor alpha (PPARa), PPARA (gene 5465), sequence (Q07869 whole entry, looked up, the tested form may be a part): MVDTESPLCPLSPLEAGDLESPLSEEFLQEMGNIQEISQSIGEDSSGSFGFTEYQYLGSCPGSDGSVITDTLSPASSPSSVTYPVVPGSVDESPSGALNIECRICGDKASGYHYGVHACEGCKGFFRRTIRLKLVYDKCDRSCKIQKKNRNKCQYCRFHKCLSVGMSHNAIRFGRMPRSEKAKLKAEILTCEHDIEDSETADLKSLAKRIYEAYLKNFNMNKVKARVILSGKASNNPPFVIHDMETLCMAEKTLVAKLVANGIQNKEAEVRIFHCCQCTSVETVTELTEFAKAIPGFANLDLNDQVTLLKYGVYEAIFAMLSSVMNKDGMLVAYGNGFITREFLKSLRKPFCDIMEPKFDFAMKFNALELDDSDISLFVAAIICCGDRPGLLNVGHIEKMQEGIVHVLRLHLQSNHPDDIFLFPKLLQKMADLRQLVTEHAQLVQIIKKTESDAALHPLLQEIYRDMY

COc1ccccc1NC(=O)CC(C)=O
inactive: [1] | [2] | [3] | [4] | [5] | [6] | [8] | [9] | [10] | [11]
active: [7] 37 µM

COC(=O)c1ccc(C(=O)OC)cc1
not listed: [3] | [6] | [17] | [18] | [19]
inactive: all other assays above

O=C1OC2(c3ccc(O)cc3Oc3cc(O)ccc32)c2ccccc21
active: [5] 20 µM | [7] 0.896 µM | [11] 20 µM
not listed: [12] | [13] | [18] | [19]
inactive: all other assays above

CCOC(=O)CCCCCCCCC(=O)OCC
inactive: [1] | [2] | [4] | [5] | [8] | [9] | [10] | [11]

C#C[C@]1(O)CC[C@H]2[C@@H]3CCc4cc(O)ccc4[C@H]3CC[C@@]21C
inactive: [1] | [3] | [4] | [12] | [13] | [6] | [7] | [18] | [17] | [14] | [15] | [19] | [8] | [10]
active: [5] 4.5 µM | [7] 2.7 µM and 4.39 µM and 6.57 µM | [9] 7.15 µM | [11] 6.67 µM

O=S1(=O)CC(Cl)(Cl)C(Cl)(Cl)C1
inactive: [2] | [3] | [7] | [14] | [15] | [19] | [16]
active: [1] 0.408 µM | [4] 1.02 µM | [5] 0.191 µM | [8] 1.33 µM | [9] 0.961 µM | [10] 0.537 µM | [11] 0.327 µM

CCCCOCCOCCO
not listed: [2] | [3] | [6] | [7] | [14] | [15] | [17] | [19]
inactive: all other assays above

CC(=O)OC(C)(C)C1CC=C(C)CC1 (centres undefined)
inactive: [2] | [4] | [6] | [14] | [15] | [19] | [8]
active: [1] 33.3 µM | [5] 28.4 µM | [7] 33.8 µM | [9] 31.3 µM | [10] 29.8 µM | [11] 31.3 µM
